# According to PubChem BioAssay (Tox21):
# Records with an inconclusive call do not appear. Entries that show only a call come without a potency. Unmarked numbers belong to inactive results. Active and inactive are the calls of the source. Unless noted, calls come from the whole dose curve; as a rule, active = well fitted curve in the direction sought with a large enough effect in the repeat runs; inconclusive = weak or mixed curves; inactive = no such curve, though single readings can be large; an effect the other way counts as inactive or inconclusive.
# How the values were obtained:
# [1] = qHTS assay to identify small molecule that activate the aryl hydrocarbon receptor (AhR) signaling pathway - cell viability counter screen (AID 743086); note: nearly all actives have a fitted effect of over 45% in size; note: potency is the fitted concentration of half-maximal effect;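 for viability change, negative = cytotoxic: HepG2 liver cells carrying the AhR DRE luciferase reporter; series mostly up to about 70 µM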
# Procedure, shortened: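 HepG2-AhR-luc (HG2L7.5c1) cells, 4000/well, treated 24 h at 37 C with compound; viability measured as CellTiter-Fluor fluorescence after 30 min in the same wells as the luciferase read.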
# [2] = target: Peroxisome proliferator-activated receptor gamma (Homo sapiens) (UniProt P37231); assay: qHTS assay to identify small molecule antagonists of the peroxisome proliferator-activated receptor gamma (PPARg) signaling pathway (AID 743191; calls by dose curve; note: series mostly up to about 63 µM; nearly all actives have a fitted effect of over 30% in size)
# Chain of Peroxisome proliferator-activated receptor gamma (Homo sapiens) (P37231 whole entry, looked up): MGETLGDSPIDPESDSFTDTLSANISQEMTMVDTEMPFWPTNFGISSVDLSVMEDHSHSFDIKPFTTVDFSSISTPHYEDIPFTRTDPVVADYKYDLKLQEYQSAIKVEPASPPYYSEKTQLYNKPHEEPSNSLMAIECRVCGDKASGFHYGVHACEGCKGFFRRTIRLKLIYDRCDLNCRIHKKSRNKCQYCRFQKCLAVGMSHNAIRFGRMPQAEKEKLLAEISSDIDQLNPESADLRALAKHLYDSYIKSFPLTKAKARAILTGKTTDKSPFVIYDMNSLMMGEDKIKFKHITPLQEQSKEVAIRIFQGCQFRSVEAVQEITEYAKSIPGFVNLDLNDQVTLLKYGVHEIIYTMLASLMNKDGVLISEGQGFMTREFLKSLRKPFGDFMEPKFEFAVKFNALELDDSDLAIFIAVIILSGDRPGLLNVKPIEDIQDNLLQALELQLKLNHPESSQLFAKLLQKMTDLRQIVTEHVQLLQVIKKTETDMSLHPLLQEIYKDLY
# Procedure, shortened: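 GeneBLAzer PPARg UAS-bla HEK293H cells, 5 h post-plating, exposed to compounds 17 h at 37C. LiveBLAzer B/G FRET substrate added for 1 h at room temperature; beta-lactamase reporter read by fluorescence intensity.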
# [3] = qHTS assay to identify small molecule antagonists of the peroxisome proliferator-activated receptor gamma (PPARg) signaling pathway - cell viability counter screen (AID 743194); note: nearly all actives have a fitted effect of over 55% in size
# Procedure, shortened: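 Cytotoxicity counter screen in PPARg-bla HEK293H cells, same wells as reporter assay. Compounds plus 50 nM rosiglitazone (final) for 17 h at 37 C, then viability read by CellTiter-Glo luminescence.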
# [4] = qHTS assay for small molecule agonists of the antioxidant response element (ARE) signaling pathway (AID 743202; active = well fitted activation curve with a large enough effect in the signal ratio in the repeat runs, not every such curve was filed as active; the % refers to the signal ratio)
# Procedure, shortened: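 ARE-bla HepG2 cells (beta-lactamase reporter under the antioxidant response element), plated 5 hours, then exposed to compounds 16 hours at 37 C. LiveBLAzer B/G FRET substrate added for 2 hours at room temperature; fluorescence intensity read.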
# [5] = qHTS assay for small molecule agonists of the antioxidant response element (ARE) signaling pathway - cell viability counter screen (AID 743203; calls by dose curve; note: nearly all actives have a fitted effect of over 55% in size)
# Procedure, shortened: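 ARE-bla HepG2 cells were plated, rested 5 h at 37C/5% CO2, then exposed to compounds in DMSO for 16 h. Viability was read as CellTiter-Glo luminescence after 30 min at room temperature, in the same wells as the ARE screen.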
# [6] = qHTS assay for small molecule activators of the heat shock response signaling pathway - cell viability counter screen (AID 743209); note: nearly all actives have a fitted effect of over 50% in size
# Procedure, shortened: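 HSE-bla HeLa cells plated overnight, then exposed to Tox21 compounds (23 nL in DMSO) for 5 h at 37 C. After the bla reporter read, CellTiter-Glo was added in the same wells and luminescence read after 30 min at room temperature.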
# [7] = qHTS assay to identify small molecule agonists of the peroxisome proliferator-activated receptor delta (PPARd) signaling pathway - cell viability counter screen (AID 743211); note: nearly all actives have a fitted effect of over 55% in size
# Procedure, shortened: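 Luminescent ATP viability assay (CellTiter-Glo, 30 min RT) in UAS-bla HEK293H cells carrying the PPAR delta reporter construct, 3000 cells/well, after a 17 h compound treatment at 37 C.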
# [8] = qHTS assay for small molecule activators of the heat shock response signaling pathway (AID 743210; active = well fitted activation curve with a large enough effect in the signal ratio in the repeat runs, with a control signal flat, not every such curve was filed as active; the % refers to the signal ratio; note: series mostly up to about 63 µM)
# Procedure, shortened: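 HSE-bla HeLa cells (beta-lactamase reporter under heat shock response elements), plated overnight, then exposed to compounds 5 h at 37 C; LiveBLAzer B/G FRET substrate added, 2.5 h at room temperature, fluorescence intensity read.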
# [9] = target: Peroxisome proliferator-activated receptor gamma (Homo sapiens) (UniProt P37231); assay: qHTS assay to identify small molecule agonists of the peroxisome proliferator-activated receptor gamma (PPARg) signaling pathway (AID 743094; active = well fitted activation curve with a large enough effect in the signal ratio in the repeat runs, not every such curve was filed as active; the % refers to the signal ratio)
# Procedure, shortened: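 GeneBLAzer PPARg UAS-bla HEK293H cells were plated, rested 5 h, then exposed to compounds for 17 h at 37C. Beta-lactamase activity was read by LiveBLAzer B/G FRET substrate fluorescence after 1 h at room temperature.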
smiles,measurement,setting,value
O=C(COCCOCCOCC(=O)Nc1c(I)cc(I)c(C(=O)O)c1I)Nc1c(I)cc(I)c(C(=O)O)c1I,Potency,[1],inactive
same,Potency,[2],inactive
same,outcome,[3],inactive
same,Potency,[4],inactive
same,outcome,[5],inactive
same,outcome,[6],inactive
same,outcome,[7],inactive
CNCc1ccccc1,Potency,[1],inactive
same,Potency,[2],inactive
same,outcome,[3],inactive
same,Potency,[4],inactive
same,outcome,[8],inactive
same,outcome,[7],inactive
Nc1ccc(C(=O)OCC(O)CO)cc1 (stereo unspecified),Potency,[2],inactive
same,outcome,[3],inactive
same,Potency,[4],inactive
same,outcome,[8],inactive
same,outcome,[7],inactive
CCCCCC1CCCC(=O)O1 (stereo unspecified),Potency,[1],inactive
same,outcome,[9],inactive
same,outcome,[3],inactive
same,Potency,[4],inactive
same,outcome,[6],inactive
same,outcome,[8],inactive
same,outcome,[7],inactive
CCCCC(CC)CNC(=O)CC(C)OC(=O)CCC(=O)O (stereo unspecified),outcome,[3],inactive
same,Potency,[4],inactive
same,outcome,[5],inactive
same,outcome,[8],inactive
same,outcome,[7],inactive
CCCCCCCCCCCCCCCCCCN(C)C,outcome,[3],inactive
same,Potency,[4],inactive
same,outcome,[5],inactive
same,outcome,[6],inactive
same,outcome,[8],inactive
same,outcome,[7],inactive
COc1ccc(N=Nc2cc(C)c(N=Nc3ccc(S(=O)(=O)O)cc3)cc2OC)cc1,Potency,[1],48.6 µM (active)
same,outcome,[9],inactive
same,outcome,[3],inactive
same,outcome,[5],inactive
same,outcome,[8],inactive
same,outcome,[7],inactive
CCCCCCCC/C=C\CCCCCCCC(=O)OC[C@@H](O)[C@H]1OC[C@H](O)[C@H]1O,Potency,[1],inactive
same,outcome,[9],inactive
same,outcome,[6],inactive
same,outcome,[8],inactive
same,outcome,[7],inactive
O=C(O)Cc1cccc(-c2cc(CCCCCCc3ccc(O[C@H]4O[C@H](CO)[C@@H](O)[C@H](O)[C@@H]4O)c(-c4cccc(CC(=O)O)c4)c3)ccc2O[C@H]2O[C@H](CO)[C@@H](O)[C@H](O)[C@@H]2O)c1,Potency,[1],inactive
same,outcome,[9],inactive
same,activation,[4],-7.76% [at 0.756 µM]
same,"viability change, negative = cytotoxic",[5],-4.49% [at 0.756 µM]
same,activation,[8],0.0325% [at 0.55 µM]
same,"activity change, negative = cytotoxicity",[7],4.03% [at 0.55 µM]
CCC(C)(CCC(C)C)C(=O)[O-].CCC(C)(CCC(C)C)C(=O)[O-].[Zn+2] (stereo unspecified),Potency,[1],inactive
same,Potency,[4],inactive
same,outcome,[5],inactive
same,outcome,[6],inactive
same,outcome,[7],inactive
CC(=O)OC(C)(C)Cc1ccccc1,Potency,[1],inactive
same,outcome,[3],inactive
same,outcome,[5],inactive
same,outcome,[6],inactive
same,outcome,[8],inactive
same,outcome,[7],inactive
C=CCOc1c(Br)cc(C(C)(C)c2cc(Br)c(OCC=C)c(Br)c2)cc1Br,Potency,[1],inactive
same,outcome,[9],inactive
same,outcome,[3],inactive
same,outcome,[5],inactive
same,outcome,[8],inactive
same,outcome,[7],inactive
O=C(CN1CCN(Cc2ccc3c(c2)OCO3)CC1)N1c2ccccc2Sc2ccccc21,Potency,[2],inactive
same,outcome,[3],inactive
same,outcome,[6],inactive
same,outcome,[8],inactive
same,outcome,[7],inactive
C/C=C(\C)C(=O)OCC/C=C\CC,Potency,[1],inactive
same,outcome,[3],inactive
same,Potency,[4],inactive
same,outcome,[5],inactive
same,outcome,[6],inactive
same,outcome,[8],inactive
same,outcome,[7],inactive
COc1ccc(OC)c(NC(=O)CC(C)=O)c1,Potency,[1],inactive
same,outcome,[3],inactive
same,Potency,[4],inactive
same,outcome,[5],inactive
same,outcome,[6],inactive
same,outcome,[7],inactive
Cc1nc2n(c(=O)c1CCN1CCC(C(=O)c3ccc(F)cc3)CC1)CCS2,Potency,[2],inactive
same,outcome,[3],inactive
same,outcome,[5],inactive
same,outcome,[6],inactive
same,outcome,[8],inactive
N#CCCOCCOCCC#N,Potency,[1],inactive
same,outcome,[3],inactive
same,Potency,[4],inactive
same,outcome,[5],inactive
same,outcome,[6],inactive
same,outcome,[8],inactive
same,outcome,[7],inactive
c1ccccc1,outcome,[3],inactive
same,Potency,[4],inactive
same,outcome,[5],inactive
same,outcome,[8],inactive
same,outcome,[7],inactive
C=CCOCC(CO)(COCC=C)COCC=C,Potency,[1],inactive
same,Potency,[4],inactive
same,outcome,[5],inactive
same,outcome,[6],inactive
same,outcome,[8],inactive
same,outcome,[7],inactive
O=[Si]=O,Potency,[1],inactive
same,Potency,[2],inactive
same,outcome,[3],inactive
same,Potency,[4],inactive
same,outcome,[6],inactive
same,outcome,[8],inactive
same,outcome,[7],inactive
CC(C)C(=O)Nc1cccc(C(F)(F)F)c1,outcome,[3],inactive
same,Potency,[4],inactive
same,outcome,[5],inactive
same,outcome,[6],inactive
same,outcome,[8],inactive
same,outcome,[7],inactive
CC(=O)N1CCN(c2ccc(O)cc2)CC1,Potency,[2],inactive
same,outcome,[3],inactive
same,outcome,[6],inactive
same,outcome,[8],inactive
same,outcome,[7],inactive
CO/N=C(/C(=O)N[C@@H]1C(=O)N2C(C(=O)O)=C(Cn3nnc(C)n3)CS[C@H]12)c1csc(N)n1,Potency,[1],inactive
same,outcome,[3],inactive
same,Potency,[4],inactive
same,outcome,[6],inactive
same,outcome,[8],inactive
same,outcome,[7],inactive
CC(C)=CC(C)(C)C,Potency,[1],inactive
same,outcome,[3],inactive
same,Potency,[4],inactive
same,outcome,[6],inactive
same,outcome,[8],inactive
same,outcome,[7],inactive
O=C(O)c1ccc(OCCN2CCCCC2)cc1,Potency,[2],inactive
same,outcome,[3],inactive
same,Potency,[4],inactive
same,outcome,[5],inactive
same,outcome,[6],inactive
same,outcome,[7],inactive
Cc1cccc(NC(=S)N(C)C)c1,Potency,[1],inactive
same,outcome,[3],inactive
same,Potency,[4],inactive
same,outcome,[5],inactive
same,outcome,[6],inactive
same,outcome,[7],inactive
Nc1c(NC/C=C\COc2cc(CN3CCCCC3)ccn2)c(=O)c1=O,outcome,[9],inactive
same,Potency,[2],inactive
same,outcome,[3],inactive
same,outcome,[5],inactive
same,outcome,[6],inactive
same,outcome,[8],inactive
same,outcome,[7],inactive
Cc1ccc(C(=O)C(=O)O)cc1C,Potency,[2],inactive
same,outcome,[3],inactive
same,Potency,[4],inactive
same,outcome,[5],inactive
same,outcome,[6],inactive
same,outcome,[8],inactive
same,outcome,[7],inactive
Cc1ccccc1N1CCN(CCc2nnc3n2CCCC3)CC1,Potency,[1],inactive
same,Potency,[2],inactive
same,outcome,[3],inactive
same,Potency,[4],inactive
same,outcome,[5],inactive
same,outcome,[6],inactive
same,outcome,[8],inactive
same,outcome,[7],inactive
CCN(CC)C(=O)C1CN2CCc3cc(OC)c(OC)cc3C2CC1OC(C)=O (stereo unspecified),outcome,[3],inactive
same,Potency,[4],inactive
same,outcome,[5],inactive
same,outcome,[6],inactive
same,outcome,[8],inactive
same,outcome,[7],inactive
